# Data taken from the supplement of paper PMC10127200.
# Counter-ions that a name gives are not always drawn.
# Experiments:
# Test in all cases: Euclidean distance of Cell Painting phenotypic profile (signed KS, 77 features) to DMSO centroid (dimensionless distance); 5 or 10 uM (library dependent); higher = stronger phenotypic change vs DMSO (phenoactivity)
# Conditions in all cases: 48 h
# [1] = system: 786-O
# Summary of the method: (§1)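 Phenoactivity is defined as the Euclidean distance from a compound profile to the median vehicle profile. Each profile comprised 77 Harmony features, scored as signed Kolmogorov-Smirnov statistics versus same-plate vehicle wells, then plate-position corrected, correlation-weighted and replicate-averaged at the top dose. Five cancer lines and one healthy fibroblast line were exposed to library compounds for 48 h at 10 or 5 uM (0.1% DMSO final).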
# [2] = system: A549
# Summary of the method: as §1
# [3] = system: DU145
# Summary of the method: as §1
# [4] = system: FB
# Summary of the method: as §1
# [5] = system: HEPG2
# Summary of the method: as §1
# [6] = system: OVCAR4
# Summary of the method: as §1
SMILES,Euclidean distance [1],Euclidean distance [2],Euclidean distance [3],Euclidean distance [4],Euclidean distance [5],Euclidean distance [6]
N[C@@H](Cc1c[nH]c2ccccc12)C(=O)O [L-Tryptophan],0.689,1.11,0.644,0.569,0.851,1.36
OC[C@H]1O[C@H](O[C@H]2O[C@H](CO)[C@@H](O)[C@H](O)[C@H]2O)[C@H](O)[C@@H](O)[C@@H]1O [D-(+)-Trehalose dihydrate],0.894,1.33,1.15,1.04,0.672,1.09
NCc1ccccc1CC(=O)N[C@@H]1C(=O)N2C(C(=O)O)=C(CSc3nnnn3CC(=O)O)CS[C@H]12 [Ceforanide],0.783,0.791,1.07,1.16,0.834,1.64
Nc1n[n+]([O-])c2ccccc2[n+]1[O-] [Tirapazamine],2.03,1.01,0.984,2.3,2.21,1.52
CCc1ccc(OCc2ccccc2C(=O)Nc2ccc3nc(C)cc(N)c3c2)cc1,4.35,4.14,3.63,5.25,5.11,4.53
CO/N=C(\C(=O)N[C@@H]1C(=O)N2C(C(=O)O)=C(CSc3nnnn3C)CS[C@H]12)c1csc(N)n1 [Cefmenoxime hydrochloride],0.657,0.643,1.22,0.686,0.775,0.594
CO[C@@H]1[C@@H](OC(N)=O)[C@@H](O)[C@H](Oc2ccc3c(O)c(NC(=O)c4ccc(O)c(CC=C(C)C)c4)c(=O)oc3c2C)OC1(C)C [Novobiocin Sodium],0.865,0.868,0.814,1.04,0.385,1.19
Cc1cccc(-c2[nH]c(CNc3ccccc3F)nc2-c2ccc3ncnn3c2)n1 [Vactosertib ?(TEW-7197)],1.71,1.61,1.41,1.83,1.26,1.5
CCCCCCc1ccc(O)cc1O [Hexylresorcinol],1.35,0.943,0.978,0.936,1.32,1.16
CCCCC(=O)N(Cc1ccc(-c2ccccc2-c2nn[nH]n2)cc1)C(C(=O)O)C(C)C.CCOC(=O)C(C)CC(Cc1ccc(-c2ccccc2)cc1)NC(=O)CCC(=O)O (centres undefined) [Sacubitril/valsartan (LCZ696)],0.856,0.709,1.24,1.04,0.622,1.01
CO/N=C(\C(=O)N[C@@H]1C(=O)N2C(C(=O)O)=CCS[C@H]12)c1csc(N)n1 [Ceftizoxime],1.04,1.74,0.987,1.24,0.67,1.56
Cc1cc(C)c(CNC(=O)c2cc(-c3ccc(CN4CCOCC4)cc3)cc3c2cnn3C2CCCC2)c(=O)[nH]1,1.48,1.7,0.808,1.97,1.44,0.692
CCN1CCCC1CNC(=O)c1cc(S(=O)(=O)CC)c(N)cc1OC (centres undefined) [Amisulpride],1.04,0.717,1.15,1.07,0.566,1.01
COc1ccc2cccc(CCNC(C)=O)c2c1 [Agomelatine],0.998,0.774,0.825,0.747,0.603,0.58
CN(C)CCC(c1ccc(Br)cc1)c1ccccn1 (centres undefined) [Brompheniramine hydrogen maleate],1.21,0.63,1.13,1.18,0.5,1.36
Cc1ncc(CO)c(CO)c1O [Pyridoxine HCl],0.686,0.861,0.642,0.7,0.426,1.11
CC(S)C(=O)NCC(=O)O (centres undefined) [Tiopronin],1.57,0.822,1.09,0.869,2.07,1.32
CN(C)C(=O)C(CCN1CCC(O)(c2ccc(Cl)cc2)CC1)(c1ccccc1)c1ccccc1 [Loperamide HCl],1.64,2.14,1.81,1.85,2.35,1.42
C[C@]12CC[C@@H]3c4ccc(O)cc4CC[C@H]3[C@@H]1C[C@@H](O)[C@@H]2O [Estriol],1.2,0.835,1.5,0.871,0.511,1.2
COc1ccc2cc(CCC(C)=O)ccc2c1 [Nabumetone],0.791,1.11,0.872,0.947,0.532,1.55
O=C1CC[C@H](N2Cc3c(OCc4ccc(CN5CCOCC5)cc4)cccc3C2=O)C(=O)N1 [Iberdomide(CC220)],1.05,1.02,0.711,1.32,1.24,0.967
COc1ccccc1OCCNCC(O)COc1cccc2[nH]c3ccccc3c12 (centres undefined) [Carvedilol],1.59,1.04,1.42,1.64,2.22,1.86
COC(=O)[C@@H]1[C@H]2C[C@H]3c4[nH]c5ccccc5c4CCN3C[C@@H]2CC[C@@H]1O [Yohimbine HCl],1.79,0.764,0.901,0.844,0.549,0.758
CC[C@H](C)[C@@H]1NC(=O)[C@H](Cc2ccc(O)cc2)NC(=O)[C@@H](N)CSSC[C@@H](C(=O)N2CCC[C@H]2C(=O)N[C@@H](CC(C)C)C(=O)NCC(N)=O)NC(=O)[C@H](CC(N)=O)NC(=O)[C@H](CCC(N)=O)NC1=O [Oxytocin (Syntocinon)],1.83,1.77,0.912,1.41,0.745,0.928
